Screens as filed in PubChem.
Shown is part of a subset that was picked to be rich in hits.
DT40 TDP1 no CPT = qHTS for Inhibitors of human tyrosyl-DNA phosphodiesterase 1 (TDP1): qHTS in cells in absence of CPT; DT40 Tdp1-/- hTDP1 cells, no CPT, ATP luminescence, 48 h; Potency, µM (doses to about 46.2 µM), without a hit: at the highest dose activity change, negative = growth inhibition, most hits filed as inhibitors; hit rate 15% among 420,000; AID 686978, 2013; further: potency means the concentration at half of the fitted maximal effect; nearly all actives have a fitted effect of over 55% in size
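No-CPT arm: Tdp1-/-;hTDP1 DT40 cells (400/well) plus compounds, incubated ≥48 hr at 37 °C. Readout CellTiter-Glo luminescence.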
HT1080 IDH1KD tx = HT-1080 IDH1 knockdown cell toxicity (counter line); HT-1080 IDH1 knockdown viability, ATP luminescence, 48 h; Potency, µM (doses to about 46.1 µM), for inactives: at the top dose activity, negative = toxicity, actives largely listed as cytotoxic; hit rate 2% among 360,000;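 further: potency means the concentration at half of the fitted maximal effect; 0% = DMSO wells and -100% = cell-free medium wells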
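Cytotoxicity counter-line: IDH1KD HT-1080, 48 h, CellTiter-Glo. Curves classed by r2, magnitude and activity.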
TDP1 cell CPT = growth inhibition of DT40 Tdp1-/-;hTDP1 cells with camptothecin (screen for TDP1 inhibitors) | chicken DT40 Tdp1-/-;hTDP1 cells + 20 nM CPT, ATP luminescence, 48 h | Potency, µM (top dose mostly 46.2 µM), for the others: top-dose activity change, negative = growth inhibition, most hits filed as inhibitors | hit rate 12% among 420,000 | AID 686979; further: potency means the concentration at half of the fitted maximal effect; nearly all actives have a fitted effect of over 55% in size
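Chicken DT40 Tdp1-/- cells stably complemented with human TDP1 were seeded at 400 cells/well in medium containing 20 nM camptothecin, exposed to pin-transferred compounds, and grown at 37 °C for at least 48 hr. Viability was read as ATP luminescence.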
HT1080NT lethal = kills 2HG-producing HT-1080-NT fibrosarcoma cells | HT-1080-NT fibrosarcoma viability, CellTiter-Glo ATP luminescence, 48 h | Potency, µM (top dose mostly 46.1 µM), for inactives: at the highest dose activity, negative = less viability, actives largely listed as cytotoxic | hit rate 1.6% among 360,000 | AID 686970;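 further: NT is the 2HG producing partner of a matched IDH1 knockdown line; potency means the concentration at half of the fitted maximal effect; 0% = DMSO-treated cells and -100% = media-only wells without cells; nearly all actives have a fitted effect of over 55% in size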
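Fibrosarcoma NT cells, 750 per well in 5% FBS RPMI, were exposed to compound for 48 hours. Viability: CellTiter-Glo luminescence.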
12-LOX inh = inhibitors of human 12S-lipoxygenase ALOX12; P18054; purified 12hLO, xylenol orange hydroperoxide absorbance; Potency, µM (series often up to 108 µM), inactives show top-dose activity change, negative = inhibition, hits mostly inhibitors; hit rate 1.1% among 580,000; AID 1671190; further: potency means the concentration at half of the fitted maximal effect
Target sequence (P18054 whole entry, looked up): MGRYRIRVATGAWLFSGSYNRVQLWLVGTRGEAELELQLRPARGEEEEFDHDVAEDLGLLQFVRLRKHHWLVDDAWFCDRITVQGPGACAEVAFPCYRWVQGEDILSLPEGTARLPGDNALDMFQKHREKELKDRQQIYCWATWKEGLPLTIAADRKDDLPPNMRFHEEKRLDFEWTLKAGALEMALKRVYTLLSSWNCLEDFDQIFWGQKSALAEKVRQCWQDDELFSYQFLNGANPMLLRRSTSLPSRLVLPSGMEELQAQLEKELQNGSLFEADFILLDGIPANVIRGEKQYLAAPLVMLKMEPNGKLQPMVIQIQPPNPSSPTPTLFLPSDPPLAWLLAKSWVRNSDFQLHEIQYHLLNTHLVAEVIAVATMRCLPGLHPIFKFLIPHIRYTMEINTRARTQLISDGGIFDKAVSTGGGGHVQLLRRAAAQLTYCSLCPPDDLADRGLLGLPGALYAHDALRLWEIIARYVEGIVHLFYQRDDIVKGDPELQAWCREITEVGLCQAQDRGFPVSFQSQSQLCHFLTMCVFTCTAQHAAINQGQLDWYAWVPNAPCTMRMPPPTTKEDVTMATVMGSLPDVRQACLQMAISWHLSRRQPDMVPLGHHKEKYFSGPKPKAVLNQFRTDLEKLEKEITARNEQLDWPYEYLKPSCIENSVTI
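Hydroperoxide product was detected by ferrous iron/xylenol orange as the 573 to 405 nm absorbance ratio. Arachidonic acid at 40 uM (final) was turned over for 30 min at room temperature by 150 nM human 12hLO, pH 7.0 Hepes buffer, after 15 min compound preincubation.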
IL-1B inflam inh = inflammasome signaling inhibition, IL-1 beta readout | hit rate 4.7% among 360,000 | THP-1 LPS/ATP IL-1B secretion, AlphaLISA, 16 h; hits give low values | activity change, % at 57.5 µM; in the data active means activity change below about -50%; inconclusive means mostly about -30% to -49%
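Secreted IL-1B measured by AlphaLISA bead assay after 16 h compound exposure of THP-1 cells; compounds (final up to 57.5 uM) added 1 h before LPS (250 ng/mL) and ATP (1.25 mM) stimulation; lower signal means less secretion.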
* = called active by the depositor; ? = inconclusive; . = no result given; [ ] = dose if it differs, or a comment. Unless noted, the call rests on the fitted dose curve; in most records, active means well fitted curve in the direction sought with a large enough effect; inconclusive means small, poorly fitted or top-dose-only effect, or another doubt; inactive means no such curve, though single readings can be large; an effect the other way counts as inactive or inconclusive. Unless noted, on the % scale 0 is the no-effect control and ±100 the full control effect.

SMILES	DT40 TDP1 no CPT	HT1080 IDH1KD tx	TDP1 cell CPT	HT1080NT lethal	12-LOX inh	IL-1B inflam inh
CC(Nc1ccc(Cl)cc1)C(=O)NC(N)=O (stereo not given)	.	.	.	.	36.6%	.
N#C/C(=C\c1ccc(-c2ccc(S(=O)(=O)N3CCOCC3)cc2)o1)C(=O)NC1CC1	20.6µM*	-2.3%	11.6µM*	-10.5%	-38.5%	-1.7
CCC(c1nnnn1-c1ccc2c(c1)OCCO2)N1CCN(c2ncccc2C(F)(F)F)CC1 (stereo not given)	18.4µM*	?	?	-11.1%	0.6%	-6.8
Cn1c(=N)n(CC(=O)c2cccs2)c2ccccc21	-22.4%	0.0%	?	-5.5%	14.1%[57.4 µM]	6.3
COc1ccccc1C(=O)N1CCN(Cc2ccc3c(c2)OCO3)CC1	-13.5%	7.7%	-7.2%	9.7%	0.0%	-57.3*
CCn1cc(Br)c(C(=O)Nc2ccc(F)cc2F)n1	-9.3%	19.0%	-0.2%	14.4%	-1.4%	-10.9
CN1C(=O)CN(CCCCOc2ccccc2)C(=O)c2ccccc21	.	.	.	.	-0.2%	.
CC(=O)NCCn1c(SCc2ccc(C)cc2)nc2ccccc2c1=O	20.6µM*	-11.9%	23.1µM*	-6.7%	0.0%	-18.8
CCOC(=O)N1CCN(CCc2ccccc2)CC1	-12.7%	14.1%	2.6%	5.6%	-31.7%	-2.4
CCCCCCCN1CCC(=O)N([C@H](CO)Cc2ccccc2)CC1	12.6µM*	-3.6%	20.6µM*	-7.1%	-9.6%	-10.0
COc1ccc(C(=O)NCCn2cc(SCC(=O)NCc3ccco3)c3ccccc32)cc1	5.8µM*	?	7.31µM*	-3.9%	-10.2%	-1.8
N=C1SCC(=O)N1c1ncc(Cc2cccc(Cl)c2)s1	?	-21.6%	?	-22.1%	1.6%	-103.0*
O=C(c1ccco1)N1CCN(C(c2ccc(Cl)cc2)c2nnnn2Cc2ccccc2)CC1 (stereo not given)	-23.8%	-17.4%	-22.1%	-22.3%	?	-51.0*
CN1CCN(C(=O)c2ccc3nc(-c4ccc(F)cc4)c(-c4ccc(F)cc4)nc3c2)CC1	.	.	.	.	20.5%	.
COc1ccc(-c2sc3cc(OC)c(OC)cc3c2C#CCO)cc1	?	?	18.4µM*	-28.4%	-90.4%	-22.6
CC(C)=CCNc1ncnc2c1ncn2[C@@H]1O[C@H](CO)[C@@H](O)[C@H]1O	.	.	.	.	7.3%	.
CCOC(=O)C1CCC(CN(Cc2ccc(OC)cc2)S(=O)(=O)c2ccc(C)cc2)CC1 (stereo not given)	13µM*	.	20.6µM*	.	-15.8%	.
COc1ccc(OC)c(NC(=O)Cc2c(C)c3c(O)cc(C)cc3oc2=O)c1	.	.	.	.	-24.0%	.
COC(=O)c1c(C)[nH]c(C(=O)/C=C/c2cccc(Cl)c2)c1C	?	3.1%	?	12.4%	-19.7%	-64.5*
COc1ccc(/C=N/NC(=O)CCn2cnc(-c3ccccc3)c2-c2ccccc2)cc1OC	6.51µM*	8.2µM*	5.17µM*	9.2µM*	0.2%	16.3
COc1cc(NC(=O)c2ccco2)c(OC)cc1NC(=O)CSc1ncc(-c2ccc(F)cc2)[nH]1	25.9µM*	-4.3%	?	9.8%	8.0%	-14.6
COc1ccc(S(=O)(=O)N2CCCCC2c2cc(C(=O)Nc3ccc(F)c(Cl)c3)no2)cc1 (stereo not given)	16.4µM*	?	16.4µM*	?	-16.1%	-17.3
N#C/C(=C\c1c(Oc2ccc(Br)cc2)nc2ccccn2c1=O)c1nc2ccccc2s1	16.4µM*	.	-73.1%	.	?	.
O=C(N/N=C/c1ccccn1)c1cc(-c2ccc(Br)cc2)nc2ccccc12	1.84µM*	?	2.59µM*	?	136.0%	-95.7*
Cc1cc(NC(=O)CCS(=O)(=O)c2cc(Br)cc3c2N(C(=O)C2CC2)CC3)ccc1Br	-18.3%	.	-11.8%	.	?	.
SMILES	DT40 TDP1 no CPT	HT1080 IDH1KD tx	TDP1 cell CPT	HT1080NT lethal	12-LOX inh	IL-1B inflam inh
CCC1CCc2sc(C(=O)NC3CCN(Cc4ccccc4)CC3)cc2C1 (stereo not given)	13µM*	-27.8%	20.6µM*	-9.9%	?	-74.4*
O=C(CCN1C(=O)/C(=C/c2ccccc2)SC1=S)NCCc1ccc(O)cc1	?	?	16.4µM*	?	.	-12.3
CN(C)CCCNC(=O)C(=O)Nc1ccc2c(c1)N(S(=O)(=O)c1cccs1)CCC2	?	-0.4%	?	-2.3%	2.3%	-14.7
COC(=O)N1C(=O)[C@@](c2ccccc2)(C2CCCC2)N1C(=O)OC	16.4µM*	-13.9%	14.6µM*	?	-0.5%	-106.1*
COc1ccc(S(=O)(=O)Cc2ccc(C(=O)NCc3ccc(C)cc3)o2)cc1	23.1µM*	-11.6%	-12.6%	5.1%	-1.3%	-16.8
Cc1ccc(-c2nn(-c3ccccc3)cc2CO)cc1	3.8%	-13.9%	12.6%	-8.3%	230.2%	-22.9
O=C(Nc1ccc2oc(-c3ccccc3F)nc2c1)c1ccccc1	.	.	.	.	-27.5%	.
COc1cc(CCC(=O)N2CCN(c3ccccc3)CC2)cc(OC)c1OC	?	9.7%	-27.7%	11.2%	-0.6%	3.9
CCn1c2c(c(=O)n3ncc(C(=O)Nc4cc(Cl)ccc4C)c13)CN(Cc1ccc(OC)cc1)CC2	20.6µM*	.	?	.	-28.4%	.
COc1cccc(C(=O)Nc2ncc3c(n2)CC(C)(C)CC3=O)c1	16.4µM*	-12.4%	?	-13.3%	?	-3.6
Cc1cc(C(=O)N2C[C@@H](Oc3cccnc3)C[C@H]2C(=O)N2CCOCC2)n(C)n1	.	.	.	.	-2.7%	.
COc1ccc2c(CNCCc3cccs3)c(C(=O)O)n(Cc3ccccc3)c2c1	?	.	?	.	0.0%	.
CCN(c1ccccc1)S(=O)(=O)c1cc(Br)cc2c1N(C(=O)C1CC1)CC2	18.4µM*	.	16.4µM*	.	-15.7%	.
CCNC(=O)C1(C)CCN1CCS(=O)(=O)c1ccc(C)cc1 (stereo not given)	-3.3%	?	-7.8%	7.9%	-25.4%	10.0
COc1cccc(Nc2nc(-c3cccs3)nc3ccccc23)c1	23.1µM*	?	?	16.4µM*	2.4%	-57.8*
CCC(C)N(CC(=O)Nc1cccc(C)c1C)C(=O)CN1CCCC(C(F)(F)F)C1 (stereo not given)	.	.	.	.	5.1%	.
COc1ccc(S(=O)(=O)N2CCOCC2)cc1NC(=O)CN1CCCC1	11.7%	11.4%	10.1%	8.6%	55.9%	14.8
COc1ccccc1Nc1ncc(C(=O)N2CCN(Cc3ccc(OC)c(OC)c3OC)CC2)c2ccccc12	?	-27.5%	18.4µM*	?	11.6%	-72.6*
O=C(/C=C/c1ccc(Br)cc1)c1ccc(NC2=NCCCS2)cc1	?	?	9.2µM*	?	?	-65.0*
Cc1cccc(OCC(=O)Nc2onc3c2CC(C)CC3)c1 (stereo not given)	.	.	.	.	10.3%	.
CC(=O)NNC(=S)Nc1cc(Cl)cc(Cl)c1	.	.	.	.	-1.6%	.
